Source: PubChem BioAssay
HSF-1 act: increases HSF-1 driven luciferase reporter signal. NIH3T3-HGL HSF-1 luciferase reporter, MG132, 8 h; 100% = twice DMSO control signal. activation, % at 9 µM. 300,000 compounds, 1.7% hits;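 active means mean replicate activation of at least 50% with a set share of replicates each reaching 50%; inconclusive means only one of those two conditions met; inactive means mean below 50% and too few replicates reaching it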;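 further: 0% = median of the neutral control wells and 100% = twice that signal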
HSF1 inh: HSF1 inhibition; 300,000 compounds, 0.77% hits; NIH3T3-HGL HSE-luciferase, MG132-induced, luminescence 8 h; stronger effect = lower value; AID 2098; activity change, negative = inhibition, % at 7.5 µM (by protocol);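 active means more than half of replicate wells show activity change below -50%, luminescence cut by over half; inconclusive means some wells, but at most half, below -50%; inactive means no replicate well below -50%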;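 further: luciferase reports HSF-1 transcriptional activity via heat shock element; 0% = median of DMSO wells and -100% = zero luminescence signal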
NOD2 RIPK2 PPI: inhibitors of human NOD2-RIPK2 interaction | O43353 | CHO BLA complementation NOD2-RIPK2, CCF4 ratio | inhibition, % at 4.98 µM | 360,000 compounds, 0.38% hits | AID 624267; in the data active means inhibition above about 21%;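 further: 0% = vehicle only and 100% = reference blocker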
Target sequence (O43353 whole entry, looked up): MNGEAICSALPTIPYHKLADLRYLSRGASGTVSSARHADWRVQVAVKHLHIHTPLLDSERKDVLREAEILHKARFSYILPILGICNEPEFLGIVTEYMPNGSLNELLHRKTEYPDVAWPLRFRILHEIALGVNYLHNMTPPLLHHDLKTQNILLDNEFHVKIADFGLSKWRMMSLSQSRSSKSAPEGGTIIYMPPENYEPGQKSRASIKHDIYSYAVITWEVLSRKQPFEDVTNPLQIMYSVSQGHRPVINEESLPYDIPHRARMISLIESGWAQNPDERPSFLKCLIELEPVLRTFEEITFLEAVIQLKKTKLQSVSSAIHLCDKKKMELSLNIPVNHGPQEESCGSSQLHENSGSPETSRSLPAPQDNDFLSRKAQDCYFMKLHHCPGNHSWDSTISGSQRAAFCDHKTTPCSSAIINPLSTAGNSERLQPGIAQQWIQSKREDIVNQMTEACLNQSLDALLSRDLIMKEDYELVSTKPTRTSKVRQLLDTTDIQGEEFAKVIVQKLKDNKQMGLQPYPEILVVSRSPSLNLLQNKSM
TLR4-MyD88 BLA: TLR4-MyD88 interaction inhibition in cells | HeLa CL3-4 TLR4/MyD88 BLA complementation, FRET ratio | inhibition, % at 8.4 µM | 200,000 compounds, 0.18% hits; in the data active means inhibition above about 25%;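 further: 0% = vehicle and 100% = reference inhibitor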
TLR9-MyD88 block: TLR9-MyD88 interaction inhibition | CHO BLA complementation TLR9-MyD88, CCF4 FRET ratio | 340,000 compounds, 0.21% hits | inhibition, % at 4.98 µM | Q9NR96+Q99836;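 active means inhibition above the mean over all tested compounds plus 3 SD, cut at about 21% in these data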;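 further: 0% = DMSO only wells and 100% = clavulanate BLA inhibitor control wells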
* marks the source's active call; other numbers are inactive results; u = inconclusive; x = no result shown. Sampled rows, rich in hits. Any-hit rate of the full collection: about 2.4%.

SMILES | HSF-1 act | HSF1 inh | NOD2 RIPK2 PPI | TLR4-MyD88 BLA | TLR9-MyD88 block
CCOC(=O)c1cccc(NC(=O)Cn2c(CC(=O)NC)nc3ccccc32)c1 | 101* | 85 | -4 | -16 | 1
COc1ccc(C(=S)Nc2ccc(C)cc2)cc1 | 63* | 30 | -8 | 1 | -3
O=C(Nc1c(-c2ccc3c(c2)OCO3)[nH][nH]c1=O)c1ccc2c(c1)OCO2 | x | x | 3 | x | x
CCCCNc1c(-c2ccc(SC(C)CC)c(OC)c2)nc2ccc(C)cn12 (centres undefined) | 15 | 6 | -4 | x | -10
Cc1ccccc1C(=O)N1CCN(c2ccc(NC(=O)c3ccc([N+](=O)[O-])o3)cc2)CC1 | 86* | 61 | 2 | x | -1
CCOC(=O)Cn1nnc(-c2cccc(OC)c2)n1 | 67* | 24 | -3 | -13 | -2
COc1ccccc1C(=O)Nc1cccc(N(C)S(C)(=O)=O)c1 | 50* | 8 | -3 | -5 | -3
Cc1ccc(OC(C)C(=O)Nc2ccccc2C(=O)N2CCOCC2)cc1 (centres undefined) | -5 | -3 | -11 | x | 3
O=C(CSc1cccs1)Nc1ccc2ccccc2c1 | 57* | 29 | 3 | -4 | -11
O=C(NCCc1ccco1)C(=O)NCC1CCCN1S(=O)(=O)c1ccccc1 (centres undefined) | -7 | -3 | 1 | x | -2
COC(=O)C1=C(C)NC(C)=C(C(=O)OC)C1c1ccc(-c2cccc(Cl)c2Cl)o1 | 53* | 22 | -5 | -5 | 2
CCCCN(C(=O)CSCC(=O)Nc1ccc(C)cc1)c1c(N)n(CC(C)C)c(=O)[nH]c1=O | x | x | -12 | x | -16
CCCCN(C)C(=O)C1CCCN(S(=O)(=O)c2ccc3c(c2)oc(=O)n3C)C1 (centres undefined) | 1 | 0 | -1 | x | -6
CCOc1ccc(NC(=O)CN(c2ccc([N+](=O)[O-])cc2)S(=O)(=O)c2ccccc2)cc1 | -3 | -11 | 2 | -19 | 6
COc1ccc(OCC(=O)NNC(=O)Cn2c(=O)cnc3ccccc32)cc1 | x | x | 11 | x | -8
Cc1nnc(NCCc2ccccc2)c2ccccc12 | 54* | 28 | -8 | x | 4
CCc1nc2c(OCc3ccc(F)cc3)cccn2c1N(C)C(=O)C(C)C | x | x | -9 | x | x
O=C(CCl)Nc1cccc(Oc2ccccc2)c1 | 74* | 37 | -5 | 14 | 0
NC(=O)CCC(C(=O)O)N1C(=O)c2ccc(O)cc2C1=O (centres undefined) | -63 | -54* | -11 | x | 5
CC(=Nc1ccc(C)cc1C)c1sc2ccccc2c1O | 53* | 12 | 10 | 13 | 5
FC(F)(F)c1nnc(-c2ccccc2)nc1Sc1ccccc1 | 260* | 261 | -3 | 16 | 12
C#CCNC(=O)C[C@@H]1C[C@@]2(C(=O)OC)CC(C)(C)CC=C2N(CCc2ccc(OC)c(OC)c2)C1=O | x | x | -7 | x | x
O=S(=O)(Nc1ccc(Br)cc1)c1cccc2nonc12 | 22 | 4 | -5 | x | -6
C=CCn1c(CCNC(=O)c2ccc(Cl)c(Cl)c2)nnc1SCCOc1ccc(OC)cc1 | 128* | 73 | -13 | 1 | -1
Cc1cc(C)cc(C(=O)NCC(=O)N2CCC(C(N)=O)CC2)c1 | x | x | -6 | x | -4
SMILES | HSF-1 act | HSF1 inh | NOD2 RIPK2 PPI | TLR4-MyD88 BLA | TLR9-MyD88 block
O=C(N/N=C/c1cccnc1)c1ccc2c(c1)OCO2 | -67 | -59* | -2 | x | -15
C/C(CC(=O)Nc1ccc2ccccc2c1)=N\NC(=O)c1cnccn1 | 74* | 30 | -2 | 3 | -4
CC(=O)N1CCN(CC(O)COc2ccc(S(=O)(=O)N3CCOCC3)cc2)CC1 (centres undefined) | x | x | -14 | x | 2
O=C(CCC(=O)N1CCN(S(=O)(=O)c2ccc3ccccc3c2)CC1)NCC(F)(F)F | 4 | -5 | 2 | x | -5
CCCC(=O)O/N=C(\c1ccccc1)c1ccncc1 | 57* | 13 | 5 | x | 3
COc1cc(C2NC(=O)NC(C)=C2C(=O)OCC2CCCO2)ccc1O (centres undefined) | -90 | -87* | 8 | -7 | 0
COc1cc(/C=C2\CCC(C3CCCC3)C2=O)cc(OC)c1OC (centres undefined) | 17 | 2 | 11 | x | -2
c1ccc2c(c1)ccc1ccccc12 | x | x | -11 | x | -10
COc1ccc(S(=O)(=O)N2CCCCC2)cc1NC(=O)c1c(F)cccc1Cl | x | x | -18 | x | -2
COc1ccc(C(O)c2nc(-c3ccc(Cl)cc3)cs2)cc1 (centres undefined) | x | x | -1 | x | x
Clc1ccc(CSc2nc3ccncc3[nH]2)cc1 | 56* | 23 | 2 | 9 | 10
CC(C)Cn1cnc2c1c(=O)n(CC(=O)NC(=O)NC(C)(C)C)c(=O)n2Cc1ccccc1 | 19 | 0 | 8 | x | -7
